# Laboratory results published in PubChem BioAssay (NCI).
# This is part of a sample that, as a whole, favours compounds with a hit. Of some 83,000 tested, about 20% had one in any assay.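 The endpoint reported here, percent growth, reads 100 for growth as untreated, 0 for no net growth and -100 for all cells dead.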 Unmarked numbers belong to inactive results. The source made the active and inactive calls. How the source made its calls: active means growth percent below 10; inactive means the rest.
# Key:
# Assay in all cases: NCI-60 one-dose screen, 48 h (100 = growth as untreated, 0 = no growth, -100 = all killed)
# Settings in all cases: 10 µM unless noted
# SK-MEL-2 melanoma = tested on: SK-MEL-2 melanoma
# EKVX NSCLC = tested on: EKVX NSCLC
# SN12C renal = tested on: SN12C renal
# UO-31 renal = tested on: UO-31 renal
# TK-10 renal = tested on: TK-10 renal
# ACHN renal = tested on: ACHN renal
# CAKI-1 renal = tested on: CAKI-1 renal
# CCRF-CEM leukemia = tested on: CCRF-CEM leukemia
# MOLT-4 leukemia = tested on: MOLT-4 leukemia
# RPMI-8226 leukemia = tested on: RPMI-8226 leukemia
# OVCAR-8 ovarian = tested on: OVCAR-8 ovarian
# OVCAR-5 ovarian = tested on: OVCAR-5 ovarian
# OVCAR-4 ovarian = tested on: OVCAR-4 ovarian
# IGROV1 ovarian = tested on: IGROV1 ovarian
# OVCAR-3 ovarian = tested on: OVCAR-3 ovarian
# HS 578T breast = tested on: HS 578T breast
# NCI/ADR-RES ovarian = tested on: NCI/ADR-RES ovarian
# SR leukemia = tested on: SR leukemia
# SK-OV-3 ovarian = tested on: SK-OV-3 ovarian
# A498 renal = tested on: A498 renal
SMILES,growth (SK-MEL-2 melanoma),growth (EKVX NSCLC),growth (SN12C renal),growth (UO-31 renal),growth (TK-10 renal),growth (ACHN renal),growth (CAKI-1 renal),growth (CCRF-CEM leukemia),growth (MOLT-4 leukemia),growth (RPMI-8226 leukemia),growth (OVCAR-8 ovarian),growth (OVCAR-5 ovarian),growth (OVCAR-4 ovarian),growth (IGROV1 ovarian),growth (OVCAR-3 ovarian),growth (HS 578T breast),growth (NCI/ADR-RES ovarian),growth (SR leukemia),growth (SK-OV-3 ovarian),growth (A498 renal)
Cc1ccc(-n2nc3c(c(C#N)c2=O)CC(c2ccccc2Cl)C([N+](=O)[O-])=C3O)cc1 (centres undefined),99.2%,90.2%,108%,78.4%,123%,100%,84%,84.3%,77.1%,83.2%,102%,108%,90.4%,90%,103%,94.7%,98.2%,–,–,–
O=C1CC(N2C(=O)/C(=C/C(Cl)=C\c3ccc([N+](=O)[O-])cc3)SC2=S)C(=O)N1c1ccc(O)cc1 (centres undefined),-9.67% (active),-2.89% (active),-8.4% (active),-75.2% (active),-1.39% (active),-71.4% (active),7.93% (active),–,2.92% (active),-15.1% (active),11.6%,-56.5% (active),14.1%,-45.8% (active),-16.4% (active),15.5%,3.58% (active),-13.4% (active),33.5%,–
CCN(CC)CCN1C(=O)c2c(c(C)c3c(oc4cc(O)ccc43)c2C)C1=O,108%,103%,86.9%,69.2%,-92.3% (active),49.5%,-92.5% (active),–,-33.6% (active),-36.3% (active),-62.6% (active),-38.5% (active),-34.4% (active),91.9%,-88% (active),87.7%,78%,-25.3% (active),108%,–
C#CCOc1nc(C)cc(C)c1C#N,111%,97.1%,104%,86.5%,95.9%,99.7%,90.6%,109%,–,111%,–,95.1%,100%,102%,110%,101%,103%,91.8%,101%,–
CCOC(=O)C/C(C)=N\NC(=O)c1ccncc1,120%,89.6%,99.9%,101%,95.8%,103%,52.4%,99.7%,93.9%,90%,99.2%,98.3%,98.2%,–,105%,115%,98%,–,101%,–
CCCCCS(=O)(=O)Nc1ccc(C(=O)O)cc1,93%,100%,101%,97.9%,92.1%,104%,102%,–,–,–,106%,111%,103%,101%,110%,110%,102%,95.7%,99.2%,–
COc1ccc(Cl)cc1NC(=O)C(Br)C(Br)C(=O)O (centres undefined),-24.7% (active),90.9%,59.3%,71.2%,–,78.7%,96.3%,–,16.9%,11.7%,–,122%,30.5%,-14.4% (active),9.69% (active),86.3%,-13.8% (active),–,101%,86.6%
COC(=O)c1c2c(c(C)[n+]([O-])c1C)C(=O)C(NCc1ccc(F)c(Cl)c1)=CC2=O,29.4%,37.8%,-0.149% (active),41.7%,–,30.9%,34%,–,-19.2% (active),20.6%,-14.5% (active),38.2%,-96.4% (active),3.18% (active),-21.3% (active),68%,0.134% (active),–,87.2%,78%
c1csc(-c2c3ccc(=[N+]4CCCCC4)cc-3oc3cc(N4CCCCC4)ccc23)c1,-68.5% (active),-51.8% (active),-65.1% (active),-82.3% (active),–,-94.4% (active),-70.3% (active),-19.7% (active),-28.7% (active),-39.1% (active),-33.5% (active),-83.1% (active),-54.3% (active),-67.1% (active),-96.9% (active),-20.7% (active),-38.9% (active),–,-89% (active),-96.4% (active)
